Source: PubChem BioAssay AID488840 (Broad Institute, 2010)
The whole screen tested about 1,400 compounds, of which about 45 (3%) were called active.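 The calls were made as follows: active = half-maximal dose of signal decrease from fit no higher than ten times the top valid tested dose; inconclusive = fit invalid, or curve flat with 30 to 70% inhibition; inactive = the rest.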 The list is a sample of the results. Potency and affinity values are given separately.

Target: Lysine-specific demethylase 4A (Homo sapiens) (UniProt O75164)
Assay: inhibition of JMJD2A H3K9me3 demethylation – biochemical, DELFIA europium, cherry-picked samples, selectivity assay for GASC-1 inhibitor project, dose response (AID 488840);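 also: europium signal reports the dimethyl H3K9 product detected by antibody so inhibitors lower it; 0% = median of neutral control wells and -100% = median of positive control wells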
Conditions: GST-JMJD2A(1-420) H3K9me3 demethylation; series mostly up to 6 µM; activity change, negative = inhibition: at the top concentration

Chain of Lysine-specific demethylase 4A (Homo sapiens) (O75164 whole entry, looked up): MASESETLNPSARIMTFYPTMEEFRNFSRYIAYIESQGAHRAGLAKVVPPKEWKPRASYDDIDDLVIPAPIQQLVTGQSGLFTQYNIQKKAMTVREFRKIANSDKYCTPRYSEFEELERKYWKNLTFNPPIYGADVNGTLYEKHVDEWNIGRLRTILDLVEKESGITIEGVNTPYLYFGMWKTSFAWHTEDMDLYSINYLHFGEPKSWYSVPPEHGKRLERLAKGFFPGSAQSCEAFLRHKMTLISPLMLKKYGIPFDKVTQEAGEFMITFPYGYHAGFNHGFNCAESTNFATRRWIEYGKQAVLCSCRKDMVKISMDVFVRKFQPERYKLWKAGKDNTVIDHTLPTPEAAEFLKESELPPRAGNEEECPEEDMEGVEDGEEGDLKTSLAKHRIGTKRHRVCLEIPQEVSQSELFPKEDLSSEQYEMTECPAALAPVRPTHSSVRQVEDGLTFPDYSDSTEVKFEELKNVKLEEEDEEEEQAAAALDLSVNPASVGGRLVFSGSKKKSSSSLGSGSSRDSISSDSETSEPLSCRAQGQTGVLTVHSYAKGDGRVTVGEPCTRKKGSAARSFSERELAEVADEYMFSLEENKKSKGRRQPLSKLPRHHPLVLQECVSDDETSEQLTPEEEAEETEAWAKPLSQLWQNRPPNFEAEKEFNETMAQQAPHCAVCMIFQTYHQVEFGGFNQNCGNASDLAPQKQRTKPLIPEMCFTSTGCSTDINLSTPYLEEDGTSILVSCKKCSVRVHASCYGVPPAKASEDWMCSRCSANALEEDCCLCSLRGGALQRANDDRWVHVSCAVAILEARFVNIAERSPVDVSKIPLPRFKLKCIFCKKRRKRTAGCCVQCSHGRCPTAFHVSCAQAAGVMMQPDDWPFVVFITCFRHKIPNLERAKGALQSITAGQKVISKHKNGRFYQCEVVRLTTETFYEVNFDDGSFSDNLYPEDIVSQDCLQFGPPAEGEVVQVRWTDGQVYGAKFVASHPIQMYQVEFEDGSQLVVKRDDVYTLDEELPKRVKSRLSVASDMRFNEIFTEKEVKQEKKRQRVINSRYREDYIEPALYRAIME

Activity change, negative = inhibition, inactive:
O=C(Nc1nnc(-c2cc(Cl)ccc2Cl)o1)c1ccco1 -0.944%
O=C(Oc1ccc(N2C(=O)CCC2=O)cc1)c1ccccc1 -0.204%
O=C(CC1C[C@H](C(=O)N2CCCCC2)[C@@]2(CCc3ccccc3)c3[nH]c4ccccc4c3CCN2C1=O)NCCC1=CCCCC1 (stereo partly specified) 2.22%
Cc1ccc(OCC(=O)Nc2ccccc2Sc2ccccc2)c([N+](=O)[O-])n1 -1.07%
O=c1oc(C2(O)CCCCC2)cc2ccccc12 1.88%
COc1ccc(C(=O)O/N=C(\C)c2cnccn2)cc1 -3.82%
COc1ccc(NC(=O)N(C)C[C@H]2Oc3ccc(NC(=O)CCC(F)(F)F)cc3C(=O)N([C@H](C)CO)C[C@@H]2C)cc1 -0.526%
O=C(CSc1nc(-c2ccccc2)cc(=O)[nH]1)NCc1ccc2c(c1)OCO2 -1.25%
O=S(=O)(c1ccc2nc(Nc3ccccc3)ccc2c1)N1CCCCC1 14.2%
N#Cc1cnn(CC2CCCCC2)c1N 2.59%
CC(=O)C(Sc1nc(N2CCOCC2)nc(N2CCOCC2)n1)C(=O)Nc1ccccc1 (stereo unspecified) -2.12%
CCOC(=O)C1=C(c2ccccc2)NC(=O)NC1c1ccc(O)c(OCC)c1 (stereo unspecified) 3%
CCOC(=O)C1=C(C)NC(=O)NC1c1ccc(Br)s1 (stereo unspecified) -9.77%
Cc1cc(SCC(=O)c2ccccc2)n2nc(C)nc2n1 4.99%
N=c1nc(-c2ccccc2)ccn1O 2.55%
O=C(NCC1CCCO1)Nc1ccccc1 (stereo unspecified) 4.13%
CCOc1ccc(CN2CCN(Cc3nc(C(C)C)cs3)CC2CCO)cc1 (stereo unspecified) 9.55%
O=C(OCc1c(Cl)cccc1Cl)c1cnccn1 -3.04%
Cn1c(=O)c2[nH]c(N3CCN(c4cccc(O)c4)CC3)nc2n(C)c1=O 1.58%
Cc1ccc(NN=Nc2nc3c([nH]2)c(=O)n(C)c(=O)n3C)cc1 -12.8%
C#CCOCCOCCOCCNc1nc(N2CCN(C(=O)C([C@@H](C)O)n3cc([C@@H](N)CCCCN)nn3)CC2)nc(N2CCN(C(=O)[C@H](CC(N)=O)n3cc([C@@H](N)C(C)C)nn3)CC2)n1 (stereo partly specified) 0.979%
COc1ccc(/C=N/N(C)c2cc(=O)n(C)c(=O)[nH]2)cc1OC 8.31%
Nc1ccc(S(=O)(=O)NC2(C(F)(F)F)NC(=O)N(c3ccc(F)cc3)C2=O)cc1 (stereo unspecified) 0.62%
COc1ccc(N(Cc2cc3cccc(C)c3[nH]c2=O)S(C)(=O)=O)cc1 -0.361%
O=C(Nc1ccccc1)N(CCc1nc2ccccc2[nH]1)C1CCCC1 -5.44%
COc1ccc(NC(=O)NCCCCc2ccccc2)c(OC)c1 6.33%
O=C(Cn1cnc2c(OCc3ccccc3)ncnc21)NCCCc1ccccc1 -1.3%
Cc1cc(NC(=O)CCC(=O)N(c2ccccc2)C2(C(=O)NC3CCCCC3)CCCC2)no1 -3.43%
Cc1cnc(NC(=O)c2ccc(-c3nc4ccccc4s3)o2)s1 1.03%
Cn1c(/N=C/c2cc(Cl)ccc2O)nc2ccccc21 4.98%
O=C(COC(=O)C1(c2ccc(Cl)cc2)CCCC1)NC1CCS(=O)(=O)C1 (stereo unspecified) 4.75%
O=C(CSc1nnc(CNC(=O)c2c(F)cccc2Cl)o1)Nc1ccc2c(c1)OCCO2 0.72%
COc1ccc(-c2nn3c(-c4ccco4)nnc3s2)cc1OC 13.3%
O=C(Nc1ccc(-c2nc3ncccc3o2)cc1)c1ccc(Br)o1 -1.12%
CC(C)(C)n1nc2c(c1NC(=O)c1ccc(Br)o1)CS(=O)C2 (stereo unspecified) -1.29%
CCn1c(CCn2ccnc2C)n[nH]c1=S 0.682%
COC(=O)c1cc(S(=O)(=O)N2CCN(c3ccc(F)cc3)CC2)c[nH]1 -2.52%
COc1ccc(/C=N/n2c(=O)[nH]c3c([nH]c4ccc(Br)cc43)c2=O)cc1CN1CCOCC1 2.87%
COc1ccc(S(=O)(=O)N(C)C[C@H]2Oc3ccc(NC(=O)Cn4cnnn4)cc3C(=O)N([C@H](C)CO)C[C@@H]2C)cc1 -2.83%
C=CCNCCOc1cccc(Br)c1 -3.77%
O=C(NCc1ccccn1)c1cn(Cc2ccccc2)nn1 -6.48%
CC(=O)Nc1ccc(NC(=O)Cn2cnc3c(cnn3C(C)(C)C)c2=O)cc1 -13.6%
Cc1ccc(S(=O)(=O)N2[C@@H](c3ccc(C#N)cc3)C(C(=O)O)=C[C@H]2C(C)(C)C)cc1 -3.84%
CC[C@@]1(C(=O)OC)N[C@H](CN(C)C(=O)Nc2ccc(Cl)cc2)[C@@H]2C(=O)N(Cc3ccccc3)C(=O)[C@@H]21 3.72%
O=C(c1cc2ccccc2oc1=O)N1CCN(CCc2ccccc2)CC1 1.84%
Cc1cccc(OCc2nnc(SCC(=O)Nc3cccc(C(=O)N4CCOCC4)c3)o2)c1C -0.255%
N=c1n(CC(=O)c2cccc([N+](=O)[O-])c2)c2ccccc2n1Cc1ccccc1 1.29%
Nc1cccc(C(=O)Nc2ccco2)c1 -3.86%
COc1cc2[nH]c(=O)n(CCCCCC(=O)NCCCN3CCCC3=O)c(=O)c2cc1OC 1.66%
Cc1ccc(CNC(=O)Cc2ccc(-c3ccccc3)cc2)cc1 6.79%
CC(=O)c1sc(NC(=O)c2ccc(C)cc2)nc1C -7.38%
CCN1CCC(=NNC(=O)c2ccc(C)c([N+](=O)[O-])c2)CC1 0.261%
Cc1ccc(C2CC(c3ccccc3)=NN2C(=S)Nc2ccccc2)o1 (stereo unspecified) 3.02%
CC(C)C[C@H](NC(=O)N1CCCCCC1)C(=O)O 0.718%
O=C(NNC(=O)c1cccs1)c1ccc([N+](=O)[O-])cc1 -5.67%
CC1=NN(C(N)=S)C(=O)C1N=Nc1c(C)cc(C)cc1C (stereo unspecified) 3.02%
C=CCn1c(O)c(N=Nc2ccccc2C)c2ccccc21 -6.46%
Cc1ccccc1CNc1nnnn1C -0.727%
COC(=O)c1cc(NC(=O)CSc2nncn2C)cc(C(=O)OC)c1 0.678%
COC(C/C=C\[C@H](O)[C@H](C)OCc1ccccc1)OC 2.1%
CC(C)(C)OC(=O)C[C@@H]1C/C=C\C[C@H](CC(=O)N[C@H](CO)Cc2ccccc2)C(=O)N[C@@H](Cc2ccccc2)COC1=O 0.0527%
C[C@H](CO)N1C[C@H](C)[C@@H](CN(C)Cc2ccc(Cl)c(Cl)c2)Oc2c(NS(=O)(=O)c3cn(C)cn3)cccc2C1=O -0.723%
CCOCCCNC(=O)c1c[nH]c2ccc(C)cc2c1=O 0.456%
Cc1ccccc1CN1C(=O)C(O)(CC(=O)c2ccncc2)c2ccccc21 (stereo unspecified) -4.55%
Cc1ccc(CNC(=O)[C@@H](NC(=O)Cc2ccccc2)C(C)C)cc1 2.23%
O=C(Cc1ccccc1)NC1(O)C(=O)c2ccccc2C1=O -4.47%
COc1ccc(OCC(=O)N/N=C/C(C)=C/c2ccco2)c(Br)c1 -1.99%
COc1ccc(OC)c(/C=C2\SC(=S)N(Cc3cccnc3)C2=O)c1 0.643%
COc1ccccc1N1CCN(C(=O)CSc2nc(C)cc(=O)[nH]2)CC1 -2.92%
COc1ccc(-c2nnc(SC(C)C(=O)NCc3ccc4c(c3)OCO4)n2Cc2ccco2)cc1 (stereo unspecified) 5.3%
CCN(CC)C(=O)N1CCc2ccccc2C1CN1C(=O)c2ccccc2C1=O (stereo unspecified) -1.77%
C=CCc1c(C)nc(SC(C)C)[nH]c1=O -9.55%
O=C(Cn1cnc2c(OCc3ccccc3)ncnc21)N1CCN(c2ccccn2)CC1 -3.78%
CC(=O)c1ccc(O[C@@H]2O[C@H](CO)[C@@H](O)[C@H](O)[C@H]2O)cc1 -4.17%
CC(C)(O)[C@H](O)Cc1cc2ccc(=O)oc2cc1O[C@@H]1O[C@H](CO)[C@@H](O)[C@H](O)[C@H]1O -0.509%
COC(C(=O)Nc1ccc(NC(=O)C(OC)c2ccccc2)cc1)c1ccccc1 (stereo unspecified) 3.15%
